From the supplement of paper PMC6555819 come the findings set out here.

This test concerns VDR:RXRa (NR concentration 270 nM, RXRa partner concentration 90 nM). Kind of test: PBM binding z-score (relative to random genomic background probes); higher = stronger binding; sequences stand for … in GC…GCGATTGACAGCGTAGAATGAAGG
Here is the method:
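Protein-binding microarray (Agilent 4x180K custom design, double-stranded 60-nt probes: 5' GC cap, 34-nt variable region, 24-nt constant primer region; full probe sequence given). Purified or IVT nuclear receptor:RXRα heterodimers (3:1 NR:RXRα, mostly 270:90 nM) or homodimers were incubated for 1 h in PBS with 2% milk and no ligand, then detected with Alexa488 antibodies. Fluorescence from o1-orientation probes (~5 replicates averaged) was converted to z-scores against 500 random hg19 background probes. Variable regions are seed direct-repeat (DR0–DR5) sites, all their single-nucleotide variants and half-site ablations.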
TCTAGTTGGTCACAGGTCACACACTCGAAATGCG returned a PBM binding z-score of 2.95.
The value for CCTAGTTGGTCAGGAGGTCACAGACCGGATATGA was 3.64.
Turning to ACTCGAAGGACAAAGGTCAGAGCTACGCCAGTGA, the PBM binding z-score worked out at 2.96.
As for GGAACGAGGGCATTCGATTTGATAGCATGGCGAT, the PBM binding z-score worked out at 1.73.
Take TCTAGTTGGTCAAAGGTCACATACTCGAAATGCG: the PBM binding z-score amounted to 5.02.
The figure for TCTTGTAGTTCAAAGGTTAAGAAAGCCGAAGCCT is 3.68; for TCAGACAGGTGAAGGTGACTCAGGTACGCAGTCG it is 1.04.
The value for ATATATAGGTTAAGGGTCATTCAGGTTGGTTCGC was 6.11; that for CGTACTGGGCCAAAAAGGTCATTGATGCCGATAA was 5.04; that for TCTCGGAGGACACGAATGGTCAGAGCTCGACATC was -0.0797.
The figure for CAAACTAGGTCAAGGTCAAAGGCGGTTTGTGCCA is 4.87; for ACTTACGGGTCAACCAGGTTATAGCACGCGTATA it is 6.72; for TATACAGGGTCAAAGGCCAGGGTACGAATGTCGA it is 4.93.
As to CGTCCAAGGTCATAGGAGCTCAGTGAAGACAGAT, the PBM binding z-score is 4.11.
The value for CGTCAAAGTTCCAGGTAACGTAACAGAAAGCAGC was -0.14.
The figure for TCTCGGAGGACACGAAAGGTCACAGCTCGACATC is 4.91; for TTACCAAGGTGAAAGGTAGTTGATGCACGCCTTG it is 0.524; for CCTTACGGGTCACTCCACGTTATAGCATCGGAGT it is 2.65.
The figure for GAACCAAGGTGAATAGGTCGTTGATGAGTAGGCG is 0.843.
For TCTATTACTTGATTAGGGCAACCGAAACAGCGGA, the PBM binding z-score is 0.676.
The figure for GGAACTAGGGCATTCGAGTTGATAGCATGGCGAT is 1.23; for GCTAGCAGGCAATTTGGGTCACTCAATGACGGGC it is 0.222; for TAGCCTAGGTCATGCGGGCCAGTAGAGTGTCGGC it is 2.95.
For the sequence CTCGAAAGGACGTGCTCAGGTGAGTATACCAAAC, the PBM binding z-score is -0.251.
Regarding GCTAGCAGGCCATTAGGGTCACTCAATGACGGGC, the PBM binding z-score came out at 4.6.
The figure for ACTAGCAGGCCAAGTTCGGGTCACTCAAACAAAG is 2.43.
The value for TCGAGTAGGTTAGTCGGGGCATTAAGCCAACATA was 1.66; that for TCTATTAGTTGATTAGGTCAACCGAAACAGCGGA was 1.94.
The figure for TCATATAGGTATACAGGTGAAAGTCCGTAAGTTA is 1.07; for ATCTCTAGGTAACCAAGTTCAGTGGATGCCGAAC it is 4.04; for ATCTCTAGGTAAGACTCATTTCAGTGAAGAACGC it is 0.308.
The sequence GGAACGAGGGCATTCGAGTTTATAGCATGGCGAT returned a PBM binding z-score of 5.31.
As for CCGACTGGGGCAGAAATGTTACCATACCATCCGG, the PBM binding z-score is -0.557.
On to TCTATTAGTTGAAGGGCTACCGACGAGTCCGTTT, for which the PBM binding z-score was determined as 0.745.
The value for ATCTTTAGGTAAAAGTTCAGTGAATCCCGAGGAT was 1.43; that for CAAACTAGGTCACGAAAGGTCTAAGTCGAATGAC was 3.75.
The value for TCTCGGAGGACACGAAGGGTCAGAGCTCGACATC was 1.91; that for CGTCACAGTTCAACTAAGGTAACGTAAAGCACGC was 2.92; that for GGAGCGAGGGCATTCGAGTTGATAGCATGGCGAT was 3.31.
The figure for ACAGACAGGTGATGAAGGTAACTCTGGCTATCAT is 0.00307.
